Assay outcomes from PubChem BioAssay.
MazEF act: activators of E. coli MazEF toxin-antitoxin RNase, primary screen, biochemical, fluorescence, uHTS; FAM/BHQ RNA-DNA oligo cleavage fluorescence, 5 h; activation, % at 20 µM; 0.32% of 350,000 active; AID 504720, 2011; in the data active = activation above about 50%
Target sequence (P0AE70 whole entry, looked up): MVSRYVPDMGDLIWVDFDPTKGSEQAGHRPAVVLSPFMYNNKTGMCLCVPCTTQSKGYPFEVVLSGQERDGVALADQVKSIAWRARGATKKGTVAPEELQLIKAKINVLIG
BoNT F protease: BoNT/F light chain protease inhibitors, primary screen, biochemical, flow cytometry, MLPCN library | Multiplex microsphere protease cleavage assay | inhibition, % at 10 µM | 0.22% of 360,000 active | AID 588497, 2011; in the data active = inhibition above about 35%, passing the limit was not always enough; inconclusive = no clear call, values can overlap the other calls; note: plate controls were buffer without enzyme for full effect and enzyme alone for no effect
BoNT A protease: BoNT/A light chain protease inhibitors, primary screen, biochemical, flow cytometry, MLPCN library. Botulinum neurotoxin type A light chain protease (Clostridium botulinum A str. ATCC 3502). multiplex microsphere protease substrate cleavage. inhibition, % at 10 µM. 0.17% of 360,000 active; note: plate controls were buffer without enzyme for full effect and enzyme alone for no effect
Anthrax LF inh2: Bacillus anthracis LF protease inhibitors, primary screen, biochemical, multiplex microsphere, MLPCN library; Lethal factor (Bacillus anthracis), P15917; multiplex microsphere protease cleavage assay; 0.12% of 360,000 active; inhibition, % at 10 µM; note: plate controls were buffer without enzyme for full effect and enzyme alone for no effect
Bead autofluor: counter-screen for toxin protease inhibitors: compound fluorescence | compound autofluorescence counterscreen, microsphere flow cytometry; active compounds read high | fluorescence intensity (test concentration not listed) | 3.1% of 360,000 active; in the data active = fluorescence intensity above about 16000; inconclusive = no clear call, values can overlap the other calls
VHR inh abs: VHR1 phosphatase inhibitors, primary screen, biochemical, absorbance, uHTS | Dual specificity protein phosphatase 3 (Homo sapiens), P51452 | inhibition, % at 13.3 µM | recombinant VHR phosphatase, pNPP absorbance | AID 1654, 2009 | 0.52% of 290,000 active; in the data active = inhibition above about 50%
Target sequence (P51452 whole entry, looked up): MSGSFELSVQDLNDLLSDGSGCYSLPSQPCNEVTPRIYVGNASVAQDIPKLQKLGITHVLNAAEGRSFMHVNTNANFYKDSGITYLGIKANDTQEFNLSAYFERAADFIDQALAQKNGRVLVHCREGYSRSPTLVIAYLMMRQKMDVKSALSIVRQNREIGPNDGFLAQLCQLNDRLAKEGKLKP
Active calls of the source: *; ? = inconclusive; · = not tested or not shown. Shown are actives, neighbours in structure and some others; about 4% of the full set was active somewhere. Cut-off read from the data, not from the text of the source, unless noted: active = inhibition above about 30%; inconclusive = no clear call, values can overlap the other calls; inactive = below that.

SMILES	MazEF act	BoNT F protease	BoNT A protease	Anthrax LF inh2	Bead autofluor	VHR inh abs
COc1ccccc1Nc1nn2c(=O)c3ccc(C(=O)NCc4cccnc4)cc3nc2s1	·	0.0	-0.7	2.0	5434	107.6
COc1ccc(N2CCN(c3oc(-c4ccco4)nc3C#N)CC2)cc1	5.0	6.4	?	-5.7	20889*	36.1
CCOC(=O)c1cc(NC(=O)C2CCCO2)cc(C(=O)OCC)c1 (stereo not drawn)	-3.5	8.3	8.0	-7.5	16398*	-20.3
COc1cccc(OC)c1OCCCSc1nc(C)cc(=O)[nH]1	6.8	4.2	2.6	-0.7	22471*	2.6
COc1ccc(C(=O)CSc2nnc(-c3ccc(S(=O)(=O)N4CCOCC4)cc3)o2)cc1	-8.2	-3.8	-2.6	-0.7	20449*	39.2
Cc1ccc(SCC(=O)OC(C)C(=O)NC2(C#N)CCCCC2)cc1 (stereo not drawn)	-1.5	-96.3	-65.5	-19.0	?	·
CCC(CC)C(=O)c1c[nH]c(C(=O)NCCCN2CCOCC2)c1	-0.4	-2.3	?	-1.9	23037*	47.5
CCCCc1cc(=O)oc2c(C)c(OCC(=O)N3CCCC3)ccc12	18.5	·	·	·	·	18.5
Cn1c(=O)c2c(nc(Sc3ncccn3)n2Cc2ccccc2Cl)n(C)c1=O	0.0	7.4	6.3	-2.2	18229*	13.3
OCC1(Cc2ccc(F)cc2)CCCN(Cc2ccc(F)cc2Cl)C1 (stereo not drawn)	-18.9	20.5	1.0	0.5	4431	33.6
O=C(CCN1C(=O)c2ccccc2C1=O)NCc1ccncc1	8.2	-1.4	-1.3	-1.2	9474	22.7
O=C(Nc1cccnc1)c1c(F)c(F)c(F)c(F)c1F	-4.5	-4.9	0.3	-1.4	10578	37.9
NC(=O)c1nn(-c2ccccc2)c(=O)cc1O	-0.6	-0.4	-0.3	0.2	22915*	30.5
CCOCC(=O)Nc1nc2ccc(OCC)cc2s1	-0.7	11.5	0.9	0.2	3790	-4.0
Cc1ccc(C)c(-c2cc(C(=O)Nc3nccs3)c3ccccc3n2)c1	-6.0	-4.9	-0.7	1.8	24181*	27.2
c1ccc(OCc2nc(-c3cccs3)no2)cc1	-6.3	-2.1	0.0	0.6	19681*	8.3
O=C(NCc1ccc2c(c1)OCO2)c1cccc([N+](=O)[O-])c1	7.6	2.3	0.2	-0.1	2511	1.2
Cc1sc(NC(=O)c2sc3nc4c(C)cccc4cc3c2N)c(C#N)c1C	-1.9	6.6	5.2	-7.7	9272	12.8
C=CCn1c(SC(C)C(=O)NCc2ccc3c(c2)OCO3)nc2scc(-c3ccccc3)c2c1=O (stereo not drawn)	-3.4	1.1	0.6	1.2	16316*	33.8
Cc1oc(-c2ccc(Cl)cc2)nc1CN1CCC(C(=O)NCc2cccs2)CC1	0.1	-3.8	1.4	1.3	3666	11.6
Cc1cccc2c(=O)c(C(=O)NCCCN3CCOCC3)c[nH]c12	8.3	-4.7	1.0	-6.3	5555	52.9*
COc1ccc(-n2c(=S)[nH]c3cc(C(=O)NCc4ccco4)ccc3c2=O)cc1OC	0.3	?	0.3	0.7	4604	0.0
COc1ccc(CCn2c(Br)nc3c2c(=O)[nH]c(=O)n3C)cc1	0.6	-2.7	-3.4	3.4	17013*	-7.7
Cc1ccc(C(C(=O)NC2CCCC2)N(C(=O)c2csnn2)c2ccccc2)o1 (stereo not drawn)	4.7	15.4	-2.4	-9.9	3859	-14.9
CCCCC(=O)NC(c1ccc([N+](=O)[O-])cc1)c1c(O)ccc2ccccc12 (stereo not drawn)	4.0	-7.2	-0.7	-9.3	7077	-14.2
SMILES	MazEF act	BoNT F protease	BoNT A protease	Anthrax LF inh2	Bead autofluor	VHR inh abs
CCOC(=O)C1Oc2ccccc2C(c2cccc3ccccc23)=C1C(=O)OC (stereo not drawn)	146.3*	-6.4	0.3	-1.9	3818	·
CC(=O)Nc1ccc(NC(=O)COC(=O)c2ccc(S(=O)(=O)NCc3ccco3)cc2)cc1	-1.4	-1.8	-0.1	-12.3	3599	·
CCOc1cccc(C2c3c(oc4cc(C)c(C)cc4c3=O)C(=O)N2CCCN(C)C)c1 (stereo not drawn)	·	·	·	·	·	50.3*
NC(=O)CSCc1cccc(Br)c1	-4.8	-25.8	-2.0	-8.0	3688	0.0
O=C(c1ccc2c(=O)n(Cc3ccc4c(c3)OCO4)c(=O)[nH]c2c1)N1CCN(c2ccccc2)CC1	62.2*	-3.4	-1.2	3.4	5207	23.2
CSCCC(NC(=O)c1ccccc1)C(=O)NC1CCCC1 (stereo not drawn)	-1.8	-4.1	-0.4	-2.9	10885	-1.0
CN1C=CC=C/C1=C1/SC(=S)N(Cc2ccccc2)C1=O	2.9	0.4	0.2	0.3	2495	94.2
CCOc1ccc(-c2c(C#N)c(N)nc3sc(C(=O)c4ccccc4)c(N)c23)cc1	-159.5	2.0	10.2	8.2	4289	7.4
CCOC(=O)C1=C(C)NC2=C(C(=O)C(C(=O)OCC)C(c3ccco3)C2)C1c1ccccn1 (stereo not drawn)	62.5*	0.3	3.2	-3.6	15333	-5.7
Nc1nc(C2CCCCC2)cs1	-2.0	-5.2	-0.7	1.5	10729	6.5
CCOC(=O)C1CCN(C(=O)C(=O)c2cn(CC(=O)N3CCCCCC3)c3ccccc23)CC1	-39.6	16.6	44.2*	30.7*	8139	-9.1
Cc1ccc(S(N)(=O)=O)c(C)c1N1CCCC1=O	6.0	4.1	-0.9	8.0	3405	15.8
COC(=O)c1ccc(Cl)c(NC(=O)CN(c2ccc3c(c2)OCO3)S(C)(=O)=O)c1	-0.4	6.7	4.4	-10.8	20796*	2.9
COCCCNC(=S)N(CCO)Cc1cc2cc3c(cc2[nH]c1=O)OCO3	-4.2	?	-3.4	-14.9	4473	51.5*
Cc1cc2cc(CNC(=O)c3cccc([N+](=O)[O-])c3)ccc2n1C	9.6	-8.8	2.2	-6.2	4361	-11.0
CCOc1ccc(-c2nnn(CC(=O)NCCc3c[nH]c4ccccc34)n2)cc1	0.9	1.3	0.7	-8.7	8532	5.4
CCC(C)NC(=O)CCc1c(C)nc2c(c(C)nn2-c2ccccc2)c1C (stereo not drawn)	-11.2	-4.9	-1.9	-13.7	3124	·
Cc1cc2n(n1)C(c1cn(-c3ccccc3)nc1C)Nc1ccccc1-2 (stereo not drawn)	-10.2	-1.3	?	-1.4	22907*	1.9
O=C1N(c2ccccc2C(F)(F)F)O[C@]1(c1ccccc1)C1CCCCC1	1.8	1.5	-0.7	1.0	3007	·
O=C(Nc1cccc(C(=O)O)c1)/C(=C\c1ccccc1)NC(=O)c1ccccc1Cl	1.0	41.1*	4.1	2.1	5393	11.6
